BJeLR viability – kills HRASV12-expressing BJeLR cells; inhibition, % (test concentration not listed); AID 1554; BJeLR (HRASV12) viability, CellTiter-Glo ATP luminescence, 48 h; actives 0.17% (n = 300,000); in the data active = inhibition above about 50%
3CLpro inhibitor – SARS-CoV 3CLpro protease inhibition; AID 1706; P0C6X7; actives 0.14% (n = 290,000); inhibition, % at 6 µM; recombinant SARS-CoV 3CLpro, quenched FRET peptide cleavage; in the data active = inhibition above about 12%
Mtb BioA inh – inhibitors of Mycobacterium tuberculosis BioA enzyme; purified M. tuberculosis BioA enzyme, plate reader; inhibition, % at 9.99 µM; actives 0.096% (n = 360,000); AID 602481; in the data active = inhibition above about 40%
MazEF act – MazEF (E. coli) toxin RNase activation | FAM/BHQ RNA-DNA oligo cleavage fluorescence, 5 h | activation, % at 20 µM | actives 0.32% (n = 350,000); in the data active = activation above about 50%
Target sequence (P0AE70 whole entry, looked up): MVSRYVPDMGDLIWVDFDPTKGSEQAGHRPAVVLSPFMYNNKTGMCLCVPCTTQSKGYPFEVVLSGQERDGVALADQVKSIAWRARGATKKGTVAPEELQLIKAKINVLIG
PfHsp40 rescue – compounds rescuing yeast from Plasmodium falciparum HSP40 toxicity | actives 0.68% (n = 340,000) | growth rescue, % at 12.5 µM | AID 504582 | S. cerevisiae expressing PfHsp40, growth rescue, ATP luminescence; in the data active = growth rescue above about 28%, passing the limit was not always enough;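 note: yeast W303a lacking pdr1 and pdr3 grown in galactose medium; growth measured after three days at 30 °C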
Yp Topo-I inh – blocks Yersinia pestis topoisomerase I activity; Y. pestis Topo-I cleavage product accumulation, plate reader; activity, % at 10 µM; actives 0.064% (n = 360,000); AID 504884; in the data active = activity above about 50%, passing the limit was not always enough
Hits are given with their value. Only some compounds are listed: those with a hit (about 1.1% of all), similar ones and a draw of the others.

O=c1c2cc(Cl)ccc2nc(-c2ccccc2)n1O was read as BJeLR viability inactive, 3CLpro inhibitor inactive, MazEF act inactive, PfHsp40 rescue 195 and Yp Topo-I inh inactive.
Screening Cc1cccc(COC(=O)CCCNC(=O)c2ccc(Cl)cc2)c1 returned Mtb BioA inh inactive, MazEF act inactive, PfHsp40 rescue 77 and Yp Topo-I inh inactive.
CCNC(=O)C[C@H]1CC[C@@H]2[C@H](COc3ccc(NC(=O)Nc4cccc(OC)c4)cc3C(=O)N2C)O1 was read as Mtb BioA inh inactive.
For C[C@H](CO)N1C[C@H](C)[C@H](CN(C)Cc2ccc(C(=O)O)cc2)Oc2ccc(NC(=O)C3CC3)cc2C1=O the results were Mtb BioA inh inactive.
For COc1cc2c3nnc(-c4ccc(F)cc4)c-3cn(Cc3ccc(C)cc3)c2cc1OC the results were BJeLR viability inactive, 3CLpro inhibitor inactive, Mtb BioA inh inactive, MazEF act inactive, PfHsp40 rescue inactive and Yp Topo-I inh inactive.
`CC(=O)N1N=C(c2ccco2)CC1c1ccco1` (stereo not drawn) gave BJeLR viability inactive, 3CLpro inhibitor inactive, Mtb BioA inh inactive, MazEF act inactive, PfHsp40 rescue inactive and Yp Topo-I inh inactive.
Screening Cc1ccc(/C=N/NC(=O)c2n[nH]c3c2CCCC3)cc1 returned BJeLR viability 60, 3CLpro inhibitor inactive, Mtb BioA inh inactive, MazEF act inactive and Yp Topo-I inh inactive.
`Cc1occc1C(=O)N/N=C/c1ccc2c(c1)OCO2` gave BJeLR viability 64, 3CLpro inhibitor inactive, MazEF act inactive, PfHsp40 rescue inactive and Yp Topo-I inh inactive.
O=C(/C=C/c1ccccc1)CC(=O)c1ccccc1O was read as BJeLR viability inactive, 3CLpro inhibitor inactive, MazEF act 55, PfHsp40 rescue inactive and Yp Topo-I inh inactive.
Screening CN(C)c1ccc(/C=N/NC(=O)c2cnc3ccccc3c2)cc1 returned BJeLR viability inactive, 3CLpro inhibitor inactive, Mtb BioA inh inactive, MazEF act 190, PfHsp40 rescue inactive and Yp Topo-I inh inactive.
`CCOc1ccc(-c2[nH]ncc2Oc2cccc(OC)c2)c(O)c1` gave BJeLR viability inactive, 3CLpro inhibitor inactive, Mtb BioA inh inactive, MazEF act inactive, PfHsp40 rescue 336 and Yp Topo-I inh inactive.
Cc1cccc(-n2c(/C=C/c3ccc([N+](=O)[O-])o3)nc3ccccc3c2=O)c1 was read as BJeLR viability inactive, 3CLpro inhibitor inactive, Mtb BioA inh inactive, MazEF act 90, PfHsp40 rescue inactive and Yp Topo-I inh inactive.
CN(C)c1cc(-c2ccc(Cl)cc2)oc(=O)c1Cl was read as BJeLR viability inactive, 3CLpro inhibitor inactive, MazEF act inactive, PfHsp40 rescue inactive and Yp Topo-I inh inactive.
For C/C=C/c1cnc2c(c1)C(=O)N([C@H](C)CO)C[C@@H](C)[C@@H](CN(C)Cc1cncnc1)O2 the results were Mtb BioA inh inactive.
For O=C(O)c1cc(N2N=C(C(F)(F)F)/C(=C/C=C/c3ccco3)C2=O)ccc1Cl the results were 3CLpro inhibitor inactive, MazEF act inactive, PfHsp40 rescue 112 and Yp Topo-I inh inactive.
For CC(C)(C)C(=O)C(Cl)C(=O)Nc1ccccc1 (stereo not drawn) the results were BJeLR viability inactive, 3CLpro inhibitor inactive, MazEF act inactive, PfHsp40 rescue 275 and Yp Topo-I inh inactive.
For Cc1ccc(S(=O)(=O)N(C)C[C@@H]2OCCCC[C@@H](C)Oc3ccc(NC(=O)Nc4c(C)noc4C)cc3C(=O)N([C@@H](C)CO)C[C@@H]2C)cc1 the results were Mtb BioA inh inactive.
Screening NC(=O)c1ccccc1NCC(=O)c1ccc(Cl)cc1 returned BJeLR viability inactive, 3CLpro inhibitor inactive, MazEF act inactive, PfHsp40 rescue inactive and Yp Topo-I inh 57.5.
For COCCNC(=S)N1CCC(C(=O)c2ccc(C)cc2)CC1 the results were BJeLR viability inactive, 3CLpro inhibitor inactive, Mtb BioA inh inactive, MazEF act inactive, PfHsp40 rescue 48 and Yp Topo-I inh inactive.
CSc1nnnn1-c1c(C)cccc1C was read as BJeLR viability inactive, 3CLpro inhibitor inactive, MazEF act inactive, PfHsp40 rescue inactive and Yp Topo-I inh inactive.
`Cc1ccc(-c2cc(C(=O)N3CCN(c4ccccc4O)CC3)c3ccccc3n2)o1` gave BJeLR viability inactive, 3CLpro inhibitor inactive, Mtb BioA inh inactive, MazEF act inactive, PfHsp40 rescue 137 and Yp Topo-I inh inactive.

From PubChem BioAssay
